Screens from PubChem.
Shown is part of a subset that was picked to be rich in hits.
Pf Dd2 inh: Plasmodium falciparum Dd2 growth inhibition; P. falciparum Dd2 growth, SYBR Green, 72 h; Potency, µM (series often up to 28.9 µM), inactives show top-dose activity, negative = inhibition, usual class: inhibitors; 120,000 compounds, 4.3% hits; AID 1347417; active = well fitted inhibition curve with a large enough effect;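 note: plate controls were DMSO vehicle for no effect and reference drug for full effect; nearly all actives have a fitted effect of over 65% in size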
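Infected erythrocytes (Dd2, 0.3% parasitemia, 2.5% hematocrit final) are added to compound in RPMI-1640/Albumax II medium, grown 72 h at 37C in low oxygen, then lysed with saponin/Triton-X containing SYBR Green and read by fluorescence.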
The depositor's hits bear a star; i = inactive; [ ] = remark or other dose. Potency is the fitted concentration of half-maximal effect.

SMILES	Pf Dd2 inh
C[C@H]1CCCN1C(=O)c1nnc(COc2ccc(Cl)cc2)n1-c1ccccc1	-12%[44.1 µM]
CC(C)NC(=O)C[C@@H]1C[C@H]2O[C@H](CNC3CCOCC3)[C@@H](O)[C@H]2O1	7%[44.1 µM]
O=C(Nc1ccc(F)cc1F)C1CCCN1S(=O)(=O)c1cccc2nsnc12 (stereo not given)	12%
COc1ccc(C(=O)N[C@@H]2CCC[C@@H]2C(=O)NCCCN2CCOCC2)cn1	-15%
COc1ccc(-c2cn3c(n2)sc2cc(C(=O)NC4CCCCC4)ccc23)cc1	17%
O=C(NCC1Cn2cccc2C(=O)N1Cc1ccccc1)c1cc(F)ccc1F (stereo not given)	i
Cc1ccc(Nc2nnc(-c3ccc(C)c(S(=O)(=O)N4CCN(C)CC4)c3)c3ccccc23)cc1	7.9µM*
COc1ccccc1Cn1c(CNS(=O)(=O)c2c(C)cc(C)cc2C)nc2cccnc21	13µM*
CN(CC1CCOC1)C(=O)NCc1cccc(F)c1 (stereo not given)	37%[5.79 µM]
CCCCNC(=O)N1CC(C(=O)NCc2ccco2)CC(c2ccc(F)c(C)c2)C1 (stereo not given)	i
CC1(c2ccccc2)CCCN(C(=O)CCn2ccc(=O)[nH]c2=O)C1 (stereo not given)	-8%
Cc1ccc(C2=NC3(CCN(C(=O)c4cccc(C)c4)CC3)ON2)cc1	-10%
CCN(C(=O)Cn1c(C)cc2nc3n(c(=O)c21)CCCCC3)c1cccc(C)c1	i
CS(=O)(=O)N1CCCN(C(=O)c2ccncc2)CCNC(=O)CC1c1ccccc1 (stereo not given)	-16%
CS(=O)(=O)CCNC(=O)C1CCCN(C2CCN(Cc3cccnc3)CC2)C1 (stereo not given)	19%
Cc1ccc(NC(=O)N2CCCC(c3noc(COc4ccccc4F)n3)C2)c(C)c1 (stereo not given)	-15%
O=C(O)CC1(CC(=O)N[C@H]2CO[C@H]3[C@@H]2OC[C@H]3O)CCCC1	-17%[44.1 µM]
CCOC(=O)CSc1nc2ccc(NC(=O)c3ccc(C)cc3)cc2s1	1%
CC(=O)N1CCc2c(sc3c2c(=O)n(-c2ccccc2)c(=O)n3Cc2cccc(C(F)(F)F)c2)C1	10µM*
Cn1ncc2c(N3CCN(c4cccc(Cl)c4)CC3)ncnc21	8%
CC1(C)C(=O)N(Cc2ccc(O)cc2)[C@H]2CN(CC3CCOC3)C[C@H]2[S+]1(=O)[O-] (stereo not given in full)	27%[44.1 µM]
O=C1Nc2ccc(-c3cccs3)cc2C(=O)N2CC[C@H](NS(=O)(=O)c3ccc(Cl)cc3)C[C@@H]12	-4%
Cc1cc(C)c(S(=O)(=O)c2nnn3c2nc(NC2CCCC2)c2ccccc23)c(C)c1	11µM*
COc1ccc(Cn2ccc3nc(C)c(C(=O)N4CCN(c5ccccc5)CC4)cc3c2=O)cc1	14%
CCN(C(=O)CN1C(=O)c2ccccc2Sc2ccc(C(=O)OC)cc21)c1cccc(C)c1	11µM*
SMILES	Pf Dd2 inh
CCn1c(COc2ccc(Cl)cc2Cl)nc2ccccc21	-19%
CCN1C(=O)CCc2cc(NC(=O)c3ccc(OC)cc3C)ccc21	i
Cc1nnc2n1CCC(N(C)C(=O)Cc1ccccc1F)CC2 (stereo not given)	20%
CCOC(=O)c1ccc(N2C(=O)c3[nH]nc(-c4ccc(OCC)cc4)c3C2c2cccs2)cc1 (stereo not given)	2.8µM*
Cc1ccc(C2c3c(-c4ccccc4O)n[nH]c3C(=O)N2CCc2ccccc2)cc1 (stereo not given)	10µM*
Cc1ccc(C(=O)N2CCCC(n3cc(-c4nc(C5CC5)no4)nn3)C2)s1 (stereo not given)	-7%
O=C1NCCCCCN(Cc2cccnc2)[C@H]2CCC[C@@H]12	i
Cc1cc(C)c(C(=O)N2CCCC3(CN(C)C(=O)O3)C2)cn1 (stereo not given)	-2%
COc1cc2c(C(=O)N3CCN(c4ccc(F)cc4)CC3)cn(CC(C)C)c(=O)c2cc1OC	10µM*
CCOC(=O)C1CCN(S(=O)(=O)c2cc3c4c(c2)C(C)C(=O)N4CCC3)CC1 (stereo not given)	i
CC(C)c1ccc(Nc2c(-c3ccccc3O)nc3cnccn23)cc1	3.5µM*
COc1cccc(C(=O)NC2CCN(c3cc(C(F)(F)F)nc(C)n3)CC2)c1	i
COc1ccccc1CN1CC[C@H](c2nc3ccc(C(F)(F)F)cc3[nH]2)C1	8.9µM*
CS(=O)(=O)N1CCC(CC(=O)Nc2cccc(F)c2)C1 (stereo not given)	10%
Cn1c(C(=O)O)cc2c1CCN(Cc1ccc(F)cc1)C2	-22%
COc1cccc(NC(=O)[C@@H]2C[C@@H](c3cccc(C(F)(F)F)c3)N(C)C2)c1	-15%[44.1 µM]
O=C(Cc1cccc(F)c1)NCc1nnc2c(-c3nc(C4CC4)no3)cccn12	i
CCOc1ccccc1CNC(=O)C(C)C1CCOCC1 (stereo not given)	35%
c1csc(-c2nc3ccccn3c2Nc2ccc3c(c2)OCCO3)c1	17%
COCCN1CC2(CCCN(C(=O)c3cc(-c4ccsc4)n[nH]3)C2)CCC1=O (stereo not given)	-18%
